From PubChem
M1 ag = agonists of human M1 muscarinic receptor; P11229; CHO-K1 hM1, Fluo-8 calcium fluorescence, agonist mode; 0% DMSO, 100% acetylcholine EC100; activation, % at 3 µM; hit rate 0.33% among 360,000; AID 588814;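 active means activation above the run's mean compound activation plus 3 SD, cut at about 16% in these data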;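 further: peak over basal fluorescence ratio within a 140 s kinetic read after compound addition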
Target sequence (P11229 whole entry, looked up): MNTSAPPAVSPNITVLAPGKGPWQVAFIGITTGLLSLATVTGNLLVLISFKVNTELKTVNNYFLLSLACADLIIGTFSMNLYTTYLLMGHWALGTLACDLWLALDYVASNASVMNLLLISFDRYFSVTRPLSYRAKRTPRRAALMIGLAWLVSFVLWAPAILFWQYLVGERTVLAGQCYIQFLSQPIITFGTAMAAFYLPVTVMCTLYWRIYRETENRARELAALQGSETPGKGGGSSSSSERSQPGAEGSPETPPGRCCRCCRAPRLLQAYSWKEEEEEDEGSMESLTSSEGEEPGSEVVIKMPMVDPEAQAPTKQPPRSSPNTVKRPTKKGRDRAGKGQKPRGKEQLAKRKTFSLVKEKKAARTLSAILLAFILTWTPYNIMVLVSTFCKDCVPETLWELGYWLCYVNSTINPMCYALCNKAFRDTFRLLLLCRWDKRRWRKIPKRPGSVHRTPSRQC
M1 ag parental = counter-screen for M1 agonists: effect in parental CHO-K1 cells. Fluo-8 calcium fluorescence; scaled to maximal ATP response, vehicle zero. activation, % at 3 µM. hit rate 0.48% among 360,000. AID 602248; in the data active means activation above about 15%;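 further: untransfected CHO-K1 host cells lacking M1 receptor as counterscreen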
M1 antag = human CHRM1 antagonism; CHO-K1 hM1, Fluo-8 calcium fluorescence, ACh EC80 antagonist; inhibition, % at 3 µM; hit rate 1.3% among 360,000;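 active means percent inhibition above its own plate's cutoff, namely the mean of that plate's compound wells plus 3 SD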;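 further: peak over basal fluorescence ratio during 140 s after agonist addition; 0% = ACh EC80 plus DMSO and 100% = DMSO alone without agonist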
CHO-K1 Ca PAM = nonselective activator or artifact in parental CHO-K1 calcium assay | ATP EC20, Fluo-8 calcium fluorescence; 0% at ATP EC20, 100% at ATP max | activation, % at 3 µM | hit rate 0.02% among 360,000 | AID 602247;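 active means activation above the run cutoff, the mean activation of all test compounds plus 3 SD, cut at about 40% in these data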;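 further: peak over basal fluorescence ratio in a 140 s read after ATP addition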
M1 PAM = positive allosteric modulators of human M1 muscarinic receptor; CHO-K1 hM1, Fluo-8 calcium fluorescence, ACh EC20; 0% = ACh EC20, 100% = maximal ACh; hit rate 0.088% among 360,000; AID 588819; activation, % at 3 µM; P11229; in the data active means activation above about 19%, passing the limit was not always enough
CHO-K1 Ca antag = nonselective inhibitor or artifact in parental CHO-K1 cells; ATP-induced calcium, Fluo-8 fluorescence; inhibition, % at 3 µM; hit rate 0.6% among 360,000; AID 602250;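 active means inhibition above a per-plate cutoff, the plate's mean sample inhibition plus 3 SD, cut at about 24% in these data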;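 further: 0% = DMSO plus EC80 ATP and 100% = DMSO alone without ATP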
* marks the source's active call; other numbers are inactive results. Hits are enriched below; roughly 2.3% of the tested compounds scored in any of these assays.

SMILES	M1 ag	M1 ag parental	M1 antag	CHO-K1 Ca PAM	M1 PAM	CHO-K1 Ca antag
Cc1sc[n+](CC(=O)c2ccc(Br)cc2)c1C	-5	1	4	3	-2	-8
CCOC(=O)C1(CC2CC2)CCN(Cc2ccc(C(=O)OC)cc2)CC1	-5	1	60*	-5	-24	0
CN(C)c1ccc(-c2csc(C(O)c3ccc(F)c(F)c3)n2)cc1 (configuration not stated)	42*	35*	42*	-13	-29	24*
COCCNC(=O)CN1C(=O)CSc2ccc(S(=O)(=O)N3CCOCC3)cc21	-3	0	-4	23	2	-7
O=C(CN(C(=O)c1csnn1)c1cccc(C(F)(F)F)c1)NC1CCCC1	3	1	-4	4	9	1
CCOc1ccc(S(=O)(=O)NCc2ccncc2)cc1	1	7	17	-2	-6	15
CC(C)(C)c1ccc(OCCC(=O)OCC(=O)N2c3ccccc3NC(=O)C2(C)C)cc1	2	7	34*	-19	-13	18
COc1ccc(OC)c(NC(=O)C(=O)NNC(=O)c2cccs2)c1	-5	0	-15	21	9	-11
C[C@@]12C(=O)Nc3cc(F)c(F)cc3C(=O)N1[C@H]1c3ccccc3OC[C@@H]1[C@@H]2c1ccccc1	-6	1	79*	8	-32	-16
O=C(Cc1ccc(Br)cc1)N/N=C/c1cccnc1	-3	7	-8	4	5	13
O=S1(=O)CC(N2CCN(CCO)CC2)CN1C1CCCCC1 (configuration not stated)	-3	1	-11	13	12	5
Cc1cc(C)c2c(=O)[nH]c(SCC(=O)N3CCCCC3)nc2n1	-2	0	11	-6	-3	14
c1ccc(OCCN2CCN(C(c3ccccc3)c3ccccc3)CC2)cc1	-8	1	52*	15	-25	-17
O=C(NC1CC2CCC(C1)N2C(=O)NCc1ccccc1)C1CC1 (configuration not stated)	-6	0	37*	-7	-17	13
CC(C)(C)OC(=O)NCc1ccc(CNC(=O)c2[nH]cnc2C(=O)NCC(=O)OCc2ccccc2)cc1	4	13	44*	-5	-20	10
COCCSc1ccccc1C(=O)N1CCc2ccccc21	-9	1	-1	16	-3	-6
Cc1ccc(NC(=O)C2(C)CCN2Cc2csc3ccccc23)cc1 (configuration not stated)	-9	0	45*	15	-29	-4
CN(C)CCSc1nc2cc(S(=O)(=O)N3CCCCC3)ccc2o1	-8	0	3	3	-2	-10
CCOc1cc(-c2nc3ccccn3c2NCC2CCCO2)ccc1O (configuration not stated)	2	5	24*	7	-13	15
CCN=C(NCC)SC1CC(=O)N(c2cccc(OC)c2)C1=O (configuration not stated)	0	8	32*	9	-14	-6
COc1cccc(CN2CCN(C(=O)Nc3ccc([N+](=O)[O-])cc3)CC2)c1	-3	1	31*	-11	-10	3
Cc1ccc(-n2c(C)cc(/C=C3\NC(=O)NC3=O)c2C)c(C)c1	-8	1	32*	25	-19	-19
Cc1ccc(C)c(S(=O)(=O)N2CCN(c3nc(-c4cccnc4)nc4ccccc34)CC2)c1	-4	4	27*	5	-12	-14
COC(=O)C1=C(C)N(Cc2ccccc2)C(=NCCN2CCOCC2)N[C@H]1CCc1ccccc1	-12	1	-7	14	9	-15
O=C1NC(=S)S/C1=C\C=C\c1ccc([N+](=O)[O-])o1	17*	26*	55*	2	-5	44*
Cn1c(CCN2CCCCC2)nc2cc(NS(=O)(=O)c3ccccc3)ccc21	2	0	22	-7	-11	12
O=C1CC(N2CCN(c3nc4ccccc4s3)CC2)C(=O)N1Cc1cccs1 (configuration not stated)	-3	6	-16	15	1	1
CN1CCN(C2=Cc3ccccc3Sc3cc(F)c(F)cc32)CC1	-6	2	70*	20	-21	-4
